24 molecules from PubChem BioAssay can be followed below.

Usually inhibition stands for the relative decrease from the control value, in per cent. For orientation: viability means the share of living cells, or the viability signal relative to a control.

“And” between values parts separate entries of the source, which are not always exact repeats. Equal values may be shown once. Results filed as inconclusive are left out. The source made the active and inactive calls.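 The calls were made as follows, unless noted: active = luciferase signal above three times the same-plate solvent-only control wells; inactive = the rest.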

The target of assay [1] is 6-phosphogluconate dehydrogenase, decarboxylating (Homo sapiens) (UniProt P52209). Put plainly: 6PGD enzyme inhibitors, primary screen, biochemical, human, recombinant enzyme, NADPH absorbance (AID 1159550;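 active = at least 20% inhibition of 6-phosphogluconate dehydrogenase activity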). The note with it: recombinant 6PGD, NADPH absorbance 341 nm; at 10 µM; stronger effect = higher value.
For assay [2], the target named is NAD(+) hydrolase SARM1 (Homo sapiens) (UniProt Q6SZW1). Nature of the assay: SARM1 TIR NADase inhibitors, cell lysate, NAD-Glo luminescence (AID 1508614;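 active = compound whose remaining NAD level is above about 45 nM, limit read from the data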;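 also: higher remaining NAD means stronger inhibition of SARM1 NADase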). As to conditions: SAM-TIR HEK293T lysate NADase, at 1 µM, stronger effect = higher value.
The target of assay [3] is Mitogen-activated protein kinase 7 (Homo sapiens) (UniProt Q13164). Put plainly: ERK5 transactivation activators in reporter cells, primary screen, cell-based, HTS (AID 1508626).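 Also: luciferase driven by Gal4-ERK5 fusion binding five Gal4 sites before minimal TATA.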 As to conditions: HeLa Gal4-ERK5 transactivation, 18 h, at 5 µM, stronger effect = higher value.
Assay [4] has as its target ATP-dependent translocase ABCB1 (Homo sapiens) (UniProt P08183). Put plainly: MDR1 (ABCB1) efflux transporter inhibition, cell-based (AID 377; in the data active = fluorescence slope change above about 50%). The note with it: MDR1-expressing cells, fluorescent substrate accumulation slope; stronger effect = higher value; concentration not given here.
Assay [5] can be described thus: hESC survival regulators, cell-based (AID 493140; call rule not given here;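 also: cells exposed to compounds for four days before counting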). As to conditions: human embryonic stem cell survival screen; stronger effect = higher value.
Assay [6] is described as follows: liver-stage malaria parasite growth inhibition, primary screen, cell-based, HepG2, luciferase luminescence, HepG2 viability (AID 624349; in the data active = parasite load remaining mostly below about 12%, no sharp cut-off; inactive = mostly above about 10%;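 also: 100% = mean of DMSO negative control wells on the same plate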). The note with it: P. berghei liver stage in HepG2, luciferase luminescence, concentration not given here; parasite load remaining: stronger effect = lower value; viability: measured here: HepG2 viability without parasites.
The nature of assay [7]: sensitizers of A549 cells to miR-34 induction, primary screen, imaging, A549 dox-inducible miR-34, nuclei and caspase counts (AID 1347080;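 active = compounds whose cell count with miR-34 switched on is under 0.7 times the count with it off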). The note with it: A549 miR-34 inducible, Hoechst nuclei count, 48 h.

Mitogen-activated protein kinase 7 (Homo sapiens), sequence (Q13164 whole entry, looked up, the tested form may be a part): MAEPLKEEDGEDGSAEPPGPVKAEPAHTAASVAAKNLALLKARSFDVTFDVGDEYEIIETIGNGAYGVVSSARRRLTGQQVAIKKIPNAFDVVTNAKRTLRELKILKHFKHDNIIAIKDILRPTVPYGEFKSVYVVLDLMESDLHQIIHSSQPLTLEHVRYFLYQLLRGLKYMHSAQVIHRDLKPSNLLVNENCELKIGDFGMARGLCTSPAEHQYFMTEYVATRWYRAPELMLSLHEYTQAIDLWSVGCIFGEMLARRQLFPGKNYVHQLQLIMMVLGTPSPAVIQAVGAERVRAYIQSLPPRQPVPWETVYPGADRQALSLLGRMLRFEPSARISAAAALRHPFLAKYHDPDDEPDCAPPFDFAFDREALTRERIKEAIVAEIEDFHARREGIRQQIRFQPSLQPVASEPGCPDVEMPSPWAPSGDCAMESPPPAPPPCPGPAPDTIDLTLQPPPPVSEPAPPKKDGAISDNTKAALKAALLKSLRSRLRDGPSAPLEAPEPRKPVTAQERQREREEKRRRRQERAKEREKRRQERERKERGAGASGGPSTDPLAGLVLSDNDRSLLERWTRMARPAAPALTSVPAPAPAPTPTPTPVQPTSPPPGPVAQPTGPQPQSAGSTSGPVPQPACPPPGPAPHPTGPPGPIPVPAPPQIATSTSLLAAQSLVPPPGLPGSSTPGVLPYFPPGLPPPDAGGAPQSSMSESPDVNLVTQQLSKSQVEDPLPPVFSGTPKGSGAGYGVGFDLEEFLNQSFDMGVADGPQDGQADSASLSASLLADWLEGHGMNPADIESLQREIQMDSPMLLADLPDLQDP
6-phosphogluconate dehydrogenase, decarboxylating (Homo sapiens), sequence (P52209 whole entry, looked up): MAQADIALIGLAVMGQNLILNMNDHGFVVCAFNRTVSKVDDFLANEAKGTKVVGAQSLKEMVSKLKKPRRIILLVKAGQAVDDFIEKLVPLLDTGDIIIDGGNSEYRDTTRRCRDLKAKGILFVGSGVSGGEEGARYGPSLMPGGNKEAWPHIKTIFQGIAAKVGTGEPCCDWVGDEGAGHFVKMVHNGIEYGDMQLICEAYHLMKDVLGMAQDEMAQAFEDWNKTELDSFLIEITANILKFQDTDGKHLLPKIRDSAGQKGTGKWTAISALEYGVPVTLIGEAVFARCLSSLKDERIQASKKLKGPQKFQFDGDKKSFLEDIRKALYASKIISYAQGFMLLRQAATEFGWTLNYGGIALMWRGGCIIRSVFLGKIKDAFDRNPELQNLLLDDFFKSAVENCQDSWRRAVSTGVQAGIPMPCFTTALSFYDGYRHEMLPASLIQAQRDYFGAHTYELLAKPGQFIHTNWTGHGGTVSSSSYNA
NAD(+) hydrolase SARM1 (Homo sapiens), sequence (Q6SZW1 whole entry, looked up, the tested form may be a part): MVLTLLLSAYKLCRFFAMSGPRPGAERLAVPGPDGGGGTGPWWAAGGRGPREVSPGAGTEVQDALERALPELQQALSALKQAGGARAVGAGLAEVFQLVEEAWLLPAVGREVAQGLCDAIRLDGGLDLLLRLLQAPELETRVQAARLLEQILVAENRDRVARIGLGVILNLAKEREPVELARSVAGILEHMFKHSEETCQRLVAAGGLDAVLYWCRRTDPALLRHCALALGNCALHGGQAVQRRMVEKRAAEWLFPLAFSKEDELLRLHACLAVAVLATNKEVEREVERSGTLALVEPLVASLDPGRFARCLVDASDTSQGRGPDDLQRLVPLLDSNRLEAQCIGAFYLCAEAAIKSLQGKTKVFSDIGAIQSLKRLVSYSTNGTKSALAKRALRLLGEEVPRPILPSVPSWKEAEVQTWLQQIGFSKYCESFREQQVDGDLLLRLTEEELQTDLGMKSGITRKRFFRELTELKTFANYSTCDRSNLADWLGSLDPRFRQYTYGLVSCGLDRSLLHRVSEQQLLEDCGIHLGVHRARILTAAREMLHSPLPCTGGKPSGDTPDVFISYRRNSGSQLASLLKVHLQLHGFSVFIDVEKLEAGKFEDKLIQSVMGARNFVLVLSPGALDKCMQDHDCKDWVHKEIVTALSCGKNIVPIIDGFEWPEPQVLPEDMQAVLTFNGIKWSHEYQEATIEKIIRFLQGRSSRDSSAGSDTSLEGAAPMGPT
ATP-dependent translocase ABCB1 (Homo sapiens), sequence (P08183 whole entry, looked up): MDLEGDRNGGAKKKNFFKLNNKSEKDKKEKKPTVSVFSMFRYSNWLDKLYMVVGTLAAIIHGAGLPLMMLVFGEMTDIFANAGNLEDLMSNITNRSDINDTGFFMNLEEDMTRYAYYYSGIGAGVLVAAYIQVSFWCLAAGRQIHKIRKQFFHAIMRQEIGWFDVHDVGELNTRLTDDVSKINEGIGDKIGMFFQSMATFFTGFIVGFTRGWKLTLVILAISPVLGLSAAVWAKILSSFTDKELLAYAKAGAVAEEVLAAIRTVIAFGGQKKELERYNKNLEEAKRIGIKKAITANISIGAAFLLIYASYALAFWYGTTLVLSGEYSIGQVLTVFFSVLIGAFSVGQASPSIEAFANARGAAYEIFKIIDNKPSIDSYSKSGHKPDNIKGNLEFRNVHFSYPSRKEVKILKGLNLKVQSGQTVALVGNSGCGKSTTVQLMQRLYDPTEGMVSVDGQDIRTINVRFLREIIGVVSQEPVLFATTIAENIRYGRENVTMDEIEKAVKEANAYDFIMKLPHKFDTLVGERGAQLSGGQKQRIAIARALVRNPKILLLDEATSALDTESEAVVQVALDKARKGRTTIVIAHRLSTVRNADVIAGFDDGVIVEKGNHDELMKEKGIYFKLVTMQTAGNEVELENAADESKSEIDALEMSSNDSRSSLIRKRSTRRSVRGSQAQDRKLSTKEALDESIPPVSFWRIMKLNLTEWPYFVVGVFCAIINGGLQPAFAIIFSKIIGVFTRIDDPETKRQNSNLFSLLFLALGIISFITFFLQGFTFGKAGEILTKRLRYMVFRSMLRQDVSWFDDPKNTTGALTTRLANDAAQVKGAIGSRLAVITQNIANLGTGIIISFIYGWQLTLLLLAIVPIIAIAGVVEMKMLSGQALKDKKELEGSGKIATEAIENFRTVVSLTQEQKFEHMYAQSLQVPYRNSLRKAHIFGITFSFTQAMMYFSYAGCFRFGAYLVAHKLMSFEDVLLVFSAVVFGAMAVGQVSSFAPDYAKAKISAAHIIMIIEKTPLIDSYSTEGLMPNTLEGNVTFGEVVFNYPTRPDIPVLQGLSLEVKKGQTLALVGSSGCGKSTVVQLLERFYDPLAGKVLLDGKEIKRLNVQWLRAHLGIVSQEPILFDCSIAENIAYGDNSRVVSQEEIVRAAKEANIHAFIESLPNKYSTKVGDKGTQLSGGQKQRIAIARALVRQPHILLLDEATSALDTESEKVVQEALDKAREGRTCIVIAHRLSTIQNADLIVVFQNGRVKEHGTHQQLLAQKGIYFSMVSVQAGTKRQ

Regarding `CCc1cn([C@H]2C[C@H](O)[C@@H](CO)O2)c(=O)[nH]c1=O`, the inhibition in assay [1] was -4.52% (inactive). Also, in assay [2], the remaining NAD is 10 nM (inactive). In addition, in assay [3], the luciferase signal was 64 AU (inactive).
For `O=C(/C=C/c1ccc(O)c(O)c1)O[C@@H]1C[C@](O)(C(=O)O)C[C@@H](O)[C@H]1O`, in assay [4], the fluorescence slope change is 18.7% (inactive). For the same molecule, the survival in assay [5] was 22.8 (inactive). Besides, the parasite load remaining in assay [6] was 105% (inactive) and 63.3% (inactive). The viability in assay [6] was 94.7% and 73.7%. Moreover, in assay [1], the inhibition was -7.84% (inactive). Further, the fold change in assay [7] (stronger effect = lower value, cell number ratio, induced over uninduced) was 0.882 (inactive) and 0.998 (inactive); in assay [7] (measured here: relative caspase fold change +Dox/-Dox), 1.35 and 0.827. The cell count in assay [7] (measured here: total cells with miR-34 induction, stronger effect = lower value) is 9710 and 5820; in assay [7] (measured here: total cells without miR-34 induction), 11000 and 5830. The luciferase signal in assay [3] was 56 AU (inactive).
Consider `CC[C@H]1OC(=O)[C@H](C)C(=O)[C@H](C)[C@@H](O[C@@H]2O[C@H](C)C[C@H](N(C)C)[C@H]2O)[C@](C)(OC)C[C@@H](C)C(=O)[C@H](C)[C@H]2N(CCCCn3cnc(-c4cccnc4)c3)C(=O)O[C@]12C`, for which the inhibition in assay [1] was -10.3% (inactive). Besides, the remaining NAD in assay [2] is 10 nM (inactive). In addition, the luciferase signal in assay [3] was 48 AU (inactive).
In the case of `OC[C@H]1O[C@@](CO)(O[C@H]2O[C@H](CO)[C@@H](O)[C@H](O)[C@H]2O)[C@@H](O[C@H]2O[C@H](CO)[C@@H](O)[C@H](O)[C@H]2O)[C@@H]1O`, the inhibition in assay [1] is 15.1% (inactive). In addition, the luciferase signal in assay [3] is 60 AU (inactive).
As to `O=C(/C=C(\O)c1ccccc1)c1ccccc1O`, the inhibition in assay [1] is -0.592% (inactive). For the same molecule, the luciferase signal in assay [3] was 16 AU (inactive).
On the same counts, the results for `CC1(C)[C@@H](O)CC[C@]2(C)[C@H]3C(=O)C=C4[C@H]5C[C@@](C)(C(=O)O)CC[C@]5(C)CC[C@@]4(C)[C@]3(C)CC[C@@H]12` are -38.1% (inactive) and 24 AU (inactive).
Regarding `CC(=O)OC(C)(C)[C@@H]1Cc2cc3ccc(=O)oc3cc2O1`, in assay [1], the inhibition was 2.42% (inactive). For the same molecule, the luciferase signal in assay [3] was 40 AU (inactive).
Consider `CC(=O)Oc1c(-c2ccccc2)oc2c(CC=C(C)C)c3c(c(OC(C)=O)c2c1=O)C=CC(C)(C)O3`, for which the inhibition in assay [1] was 7.48% (inactive). Also, the luciferase signal in assay [3] was 40 AU (inactive).
As for `C=C1C2CCC3(C)C(c4ccoc4)OC(=O)CC13OC1CC(OC(C)=O)C(C)(C)C(CC(=O)OC)C12C` (stereo not drawn), the inhibition in assay [1] is 5.49% (inactive). Besides, the luciferase signal in assay [3] is 56 AU (inactive).
On to `CC(C)CCC[C@@H](C)[C@H]1CC[C@H]2[C@@H]3C[C@@H](O)[C@@]4(O)C[C@@H](O)CC[C@]4(C)[C@H]3CC[C@]12C`, for which the inhibition in assay [1] is -2.71% (inactive). In assay [3], the luciferase signal was 88 AU (inactive).
For `COc1cc2ccc(=O)oc2c(O)c1O`, the inhibition in assay [1] was 13.8% (inactive). For the same molecule, the luciferase signal in assay [3] was 76 AU (inactive).
`O=C(NCO)c1cccnc1`: in assay [1], the inhibition is -8.21% (inactive). Also, the luciferase signal in assay [3] was 68 AU (inactive).
For `COC(=O)C[C@H]1C(C)(C)[C@@H](OC(C)=O)[C@@H]2CC3C4CC(=O)O[C@@H](c5ccoc5)[C@]4(C)CCC3[C@@]1(C)C2=O` (stereo partly drawn), in assay [1], the inhibition is 7.27% (inactive). Further, the luciferase signal in assay [3] is 28 AU (inactive).
In the case of `COc1ccc2c(c1)CC[C@@H]1[C@@H]2CC[C@]2(C)[C@@H](O)CC[C@@H]12`, the inhibition in assay [1] is -8.02% (inactive). Besides, the luciferase signal in assay [3] is 36 AU (inactive).
Consider `C=C1C(=O)OC2CC1C(OC(C)=O)C/C(C)=C/CC/C(C)=C\CCC2(C)O` (stereo not drawn), for which the inhibition in assay [1] is 10.9% (inactive). Further, the luciferase signal in assay [3] is 16 AU (inactive).
As to `CC(C)c1c(O)ccc2c1CCC1[C@@](C)(C=O)CCC[C@]21C` (stereo partly drawn), the inhibition in assay [1] was -10.2% (inactive). Moreover, in assay [3], the luciferase signal is 16 AU (inactive).
For `C=C1CCC2C(CC2(C)C)C(=C)CC/C1=N/O` (stereo not drawn), the inhibition in assay [1] is 16.7% (inactive). In addition, the luciferase signal in assay [3] was 88 AU (inactive).
Take `CC(C)C1=CC2=CC[C@@H]3[C@](C)(CCC[C@@]3(C)C(=O)O)[C@H]2CC1`: the inhibition in assay [1] was -6.38% (inactive). Also, the luciferase signal in assay [3] is 44 AU (inactive).
On to `C[C@H](CCC(=O)O)[C@H]1CC[C@H]2[C@@H]3CC[C@@H]4C[C@H](O)CC[C@]4(C)[C@H]3C[C@H](O)[C@]12C`, for which, in assay [1], the inhibition is -3.07% (inactive). Moreover, in assay [3], the luciferase signal is 28 AU (inactive).
As to `C=C1[C@@H]([C@@]2(C)C=CC(=O)C(C)(C)[C@@H]2CC(=O)OC)CC[C@@]2(C)C(c3ccoc3)OC(=O)[C@H]3O[C@]132` (stereo partly drawn), the inhibition in assay [1] was 0.696% (inactive). Further, the luciferase signal in assay [3] is 20 AU (inactive).
Consider `COC(=O)[C@@H]1OC(=O)[C@H]2O[C@@]23[C@@]1(C)CCC1[C@@]2(C)CCC(=O)C(C)(C)C2C[C@@H](OC(C)=O)[C@]13C` (stereo partly drawn), for which, in assay [1], the inhibition is 7.3% (inactive). Besides, the luciferase signal in assay [3] was 40 AU (inactive).
Take `C[C@@H]1O[C@@H](O[C@H]2[C@H](O[C@H]3CC[C@@]4(C)[C@@H](CC[C@]5(C)[C@@H]4CC=C4[C@@H]6CC(C)(C)CC[C@]6(C(=O)O)CC[C@]45C)[C@]3(C)CO)OC[C@H](O)[C@@H]2O)[C@H](O)[C@H](O)[C@H]1O`: the inhibition in assay [1] is 10.9% (inactive). For the same molecule, the luciferase signal in assay [3] is 40 AU (inactive).
Consider `COc1ccc(CC(=O)c2ccc(O)cc2O)cc1`, for which the inhibition in assay [1] is 17.5% (inactive). For the same molecule, the luciferase signal in assay [3] is 76 AU (inactive).
Consider `C/C1=C\CCC(=O)C2CC(C)(C)C2CC1` (stereo not drawn), for which the inhibition in assay [1] is -1.45% (inactive). Also, in assay [3], the luciferase signal was 60 AU (inactive).
